# In PubChem BioAssay:
# The source made the active and inactive calls.
# Experiments:
# [1] = system: Human papillomavirus type 1a protein E7 (residues 44-93); experiment: HPV1a E7 fragment binders on microarrays, primary screen, biochemical, small-molecule microarray, residues 44-93, 635 nm fluorescence (AID 1108); details: small-molecule microarray binding, fluorescence 635 nm; higher = more signal;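 further: E7 fragment applied at 1 µg/mL in TBST for 1 h at 4 C; score combines spot fluorescence with its signal to noise ratio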
# [2] = modulators of HCV replicon luciferase signal, primary screen, HCV replication inhibitor project, Huh7 cells, luciferase reporter (AID 1109); details: 48 h, higher = more signal;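 further: huh7 hepatoma cells harbouring a luciferase neomycin HCV replicon reporter; luciferase luminescence as measure of HCV replicon replication; test concentration not given here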
# [3] = target: Left-right determination factor 2 (Homo sapiens) (UniProt O00292); experiment: LEFTY2 binders on small-molecule microarrays, primary screen, biochemical, small-molecule microarray, 635 nm fluorescence scan (AID 1110); details: LEFTY2 binding, higher = more signal
# Sequence of Left-right determination factor 2 (Homo sapiens) (O00292 whole entry, looked up): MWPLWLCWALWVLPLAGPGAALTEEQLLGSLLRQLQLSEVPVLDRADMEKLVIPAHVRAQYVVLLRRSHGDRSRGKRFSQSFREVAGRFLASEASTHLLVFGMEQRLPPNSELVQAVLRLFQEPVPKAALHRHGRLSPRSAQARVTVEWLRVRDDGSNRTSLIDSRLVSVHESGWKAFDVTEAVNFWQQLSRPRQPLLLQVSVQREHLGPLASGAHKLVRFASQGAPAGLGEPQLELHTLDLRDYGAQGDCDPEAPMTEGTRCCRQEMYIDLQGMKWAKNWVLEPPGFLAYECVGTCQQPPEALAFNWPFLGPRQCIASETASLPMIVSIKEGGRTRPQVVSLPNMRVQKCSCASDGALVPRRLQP
# [4] = target: Calmodulin-1 (Homo sapiens) (UniProt P0DP23); experiment: CALM1 binders on microarrays, EGTA buffer, profiling panel, biochemical, small-molecule microarray, Cy5-labelled CALM1 (AID 1111); details: Cy5-CALM1 binding fluorescence, higher = more signal;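 further: labelled calmodulin applied in Tris saline Tween buffer holding calcium plus EGTA and DTT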
# [5] = target: Calmodulin-1 (Homo sapiens) (UniProt P0DP23); experiment: calcium-bound CALM1 binders on microarrays, profiling panel, artefact control for SMM control-protein annotation, biochemical, small-molecule microarray, Cy5-labelled CALM1, plus calcium (AID 1112); details: Cy5-CALM1 binding fluorescence, higher = more signal;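 further: score merges spot fluorescence with signal to noise from triplicate slides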
# [6] = small-molecule microarray binders of probe aWnt5a, primary screen, biochemical, biotinylated probe, 635/667 nm fluorescence (AID 1113); details: higher = more signal;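 further: score merges 667 nm fluorescence intensity with signal-to-noise per printed feature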
# [7] = small-molecule microarray binders of probe aShh, primary screen, biochemical, biotinylated probe, 635/667 nm fluorescence (AID 1114); details: higher = more signal;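 further: probe is biotin-labelled aShh protein from a stem cell growth factor screen; measures binding of labelled protein to compounds printed on the slide; score merges feature fluorescence at 667 nm with signal-to-noise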
# [8] = small-molecule microarray binders of probe aNog, primary screen, biochemical, biotinylated probe, 635/667 nm fluorescence (AID 1115); details: higher = more signal;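 further: probe is biotinylated aNog protein used at 0.15 µg/mL for 1 h at 4 C; z-score combines 667 nm fluorescence of each spot with its signal to noise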
# [9] = target: Torsin-1A-interacting protein 1 (Homo sapiens) (UniProt Q5JTV8); experiment: LAP1 binders from COS7 cell lysate, primary screen, small-molecule microarray, 635/667 nm fluorescence (AID 1116); details: COS7-hLAP1 lysate binding, 635 nm fluorescence, higher = more signal
# Sequence of Torsin-1A-interacting protein 1 (Homo sapiens) (Q5JTV8 whole entry, looked up): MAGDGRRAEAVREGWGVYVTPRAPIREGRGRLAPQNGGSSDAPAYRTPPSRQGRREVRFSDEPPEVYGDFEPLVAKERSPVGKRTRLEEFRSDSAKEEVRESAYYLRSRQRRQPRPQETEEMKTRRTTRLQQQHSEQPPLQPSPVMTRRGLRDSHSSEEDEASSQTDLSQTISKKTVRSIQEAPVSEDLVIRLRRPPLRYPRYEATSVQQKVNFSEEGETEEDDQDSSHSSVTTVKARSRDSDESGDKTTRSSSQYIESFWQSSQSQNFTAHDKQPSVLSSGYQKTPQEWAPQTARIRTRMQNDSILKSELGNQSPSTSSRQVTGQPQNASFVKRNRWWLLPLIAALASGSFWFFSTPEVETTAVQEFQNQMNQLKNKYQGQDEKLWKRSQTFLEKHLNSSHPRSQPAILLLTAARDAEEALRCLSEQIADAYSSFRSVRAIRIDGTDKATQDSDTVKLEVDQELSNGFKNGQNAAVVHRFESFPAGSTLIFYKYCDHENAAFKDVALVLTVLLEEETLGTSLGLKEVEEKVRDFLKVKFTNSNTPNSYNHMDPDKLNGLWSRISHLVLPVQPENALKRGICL
# [10] = target: Alpha-bungarotoxin (Bungarus multicinctus) (UniProt P60615); experiment: alpha-bungarotoxin binders on microarray, profiling panel, artefact control for SMM control protein annotation, biochemical, small-molecule microarray, Alexa647 label, 635/667 nm fluorescence (AID 1117); details: alpha-BTX-A647 binding fluorescence, higher = more signal
# Sequence of Alpha-bungarotoxin (Bungarus multicinctus) (P60615 whole entry, looked up): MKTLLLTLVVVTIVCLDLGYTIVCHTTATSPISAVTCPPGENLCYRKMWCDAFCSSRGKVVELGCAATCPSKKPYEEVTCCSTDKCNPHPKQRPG
# Albumin (Bos taurus) = Albumin (Bos taurus) (UniProt P02769); experiment: bovine serum albumin binders on microarray, profiling panel, artefact control for SMM control protein annotation, biochemical, small-molecule microarray, Alexa647 label, 635/667 nm fluorescence (AID 1118); details: BSA-A647 binding, fluorescence 635 nm, higher = more signal;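 further: score merges 667 nm emission intensity and signal-to-noise per printed compound spot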
# Sequence of Albumin (Bos taurus) (P02769 whole entry, looked up): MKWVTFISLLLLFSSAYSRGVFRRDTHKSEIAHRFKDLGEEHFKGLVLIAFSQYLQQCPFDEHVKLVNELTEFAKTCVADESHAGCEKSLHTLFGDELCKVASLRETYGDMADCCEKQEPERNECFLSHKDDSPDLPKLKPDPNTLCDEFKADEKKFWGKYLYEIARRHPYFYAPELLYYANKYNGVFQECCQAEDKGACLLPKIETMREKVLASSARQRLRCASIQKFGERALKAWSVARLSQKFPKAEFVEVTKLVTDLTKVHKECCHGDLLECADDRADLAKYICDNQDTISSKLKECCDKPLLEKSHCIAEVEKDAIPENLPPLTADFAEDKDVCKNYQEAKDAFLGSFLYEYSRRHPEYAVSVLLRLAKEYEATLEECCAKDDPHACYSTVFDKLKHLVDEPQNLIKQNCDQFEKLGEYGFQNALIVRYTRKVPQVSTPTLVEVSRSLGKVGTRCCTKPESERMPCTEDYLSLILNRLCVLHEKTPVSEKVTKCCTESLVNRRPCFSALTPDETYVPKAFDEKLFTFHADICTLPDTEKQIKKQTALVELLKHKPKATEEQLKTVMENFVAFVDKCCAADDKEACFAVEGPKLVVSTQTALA
# [11] = small-molecule microarray binders of probe aXIP, primary screen, biochemical, NeuroSMM set, 635/667 nm fluorescence (AID 1119); details: higher = more signal, called active from +8 up or from −8 down;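 further: probe is the protein aXip251-270 applied at 1 µg/mL to compound-printed slides; binding of probe to printed compounds measured as 667 nm fluorescence plus signal to noise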
# [12] = small-molecule binders of probe aNOTCH3, primary screen, biochemical, small-molecule microarray, 635/667 nm fluorescence (AID 1120); details: higher = more signal;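 further: probe is a biotin-tagged antibody raised against NOTCH3 rather than NOTCH3 protein; score merges spot fluorescence near 667 nm with spot signal to noise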
# [13] = small-molecule binders of probe aNOTCH2, primary screen, biochemical, small-molecule microarray, 635/667 nm fluorescence (AID 1121); details: higher = more signal;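 further: score merges feature fluorescence read at 667 nm with its signal to noise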
# [14] = target: Carbonic anhydrase 2 (Homo sapiens) (UniProt P00918); experiment: CAII small-molecule binders, profiling panel, biochemical, small-molecule microarray, Alexa647-labelled CAII (AID 1122); details: CAII-A647 binding fluorescence, higher = more signal
# [15] = COS7 lysate on small-molecule microarray, probe aHis, 635 nm (AID 1123); details: COS7 cell lysate, fluorescence, higher = more signal;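 further: z-score combines 667nm fluorescence intensity with signal-to-noise per printed compound spot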
# [16] = compound binding in COS7 lysate, probe aLAP1, primary screen, cell lysate, small-molecule microarray (AID 1124); details: probe aLAP1, fluorescence, higher = more signal;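 further: lysate comes from COS7 cells expressing LAP1 and is applied at 0.3 µg/mL; score merges spot fluorescence near 667 nm with signal-to-noise over triplicate slides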
# Sam68 (KHDRBS1) = experiment: Sam68 small-molecule binders, primary screen, biochemical, small-molecule microarray, 635 nm fluorescence (AID 1125); details: small-molecule microarray binding, higher = more signal;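 further: score merges 667 nm channel intensity with signal to noise over triplicate slides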
# [17] = system: Chordin-like protein 2 (CHRDL2); experiment: CHRDL2 small-molecule binders, primary screen, biochemical, small-molecule microarray, 635 nm fluorescence (AID 1126); details: small-molecule microarray binding, fluorescence 635 nm; higher = more signal;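 further: printed compound slides probed with Chrdl2 protein at 4 µg/mL for 1 h at 4 C; score merges 667 nm emission intensity with signal to noise over three replicate slides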
# [18] = target: Concanavalin-A (Canavalia ensiformis) (UniProt P02866); experiment: ConA small-molecule binders, primary screen, artefact control for SMM control protein annotation, biochemical, small-molecule microarray, Alexa647 label, 635 nm (AID 1127); details: ConA-A647 binding fluorescence, higher = more signal;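 further: z combines 667 nm emission intensity with signal-to-noise across three replicate slides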
# Sequence of Concanavalin-A (Canavalia ensiformis) (P02866 whole entry, looked up): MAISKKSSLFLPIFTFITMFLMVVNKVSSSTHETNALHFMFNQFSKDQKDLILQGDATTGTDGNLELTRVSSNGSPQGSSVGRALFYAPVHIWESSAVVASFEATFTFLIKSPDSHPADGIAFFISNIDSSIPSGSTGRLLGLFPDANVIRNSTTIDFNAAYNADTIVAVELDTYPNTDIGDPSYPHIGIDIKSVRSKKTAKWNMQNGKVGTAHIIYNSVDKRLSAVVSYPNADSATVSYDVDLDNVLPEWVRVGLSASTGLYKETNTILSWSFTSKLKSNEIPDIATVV
SMILES,composite z-score [1],z-score [2],composite z-score [3],composite z-score [4],composite z-score [5],composite z-score [6],composite z-score [7],composite z-score [8],composite z-score [9],composite z-score [10],composite z-score (Albumin (Bos taurus)),composite Z-score [11],composite z-score [12],composite z-score [13],composite z-score [14],composite z-score [15],composite z-score [16],composite z-score (Sam68 (KHDRBS1)),composite z-score [17],composite z-score [18]
COc1cc2c(cc1O)C(c1ccc(CN3CCCC3)cc1)N(Cc1sc3ccccc3c1Cl)CC2 (stereo not given),0.573,-2.57,0.82,0.26,-0.935,-0.0036,-0.0626,0.151,0.0494,0.518,-0.185,0.0786 (inactive),0.0394,-0.0861,0.752,0.415,0.179,-0.209,1.05,1.11
C=CC[C@@]1(C(=O)OC)N=C(c2ccc(OCCCO)cc2)O[C@@H]1c1ccccc1CN=[N+]=[N-],1.14,-2.02,-0.0045,-0.517,-0.896,-0.144,-0.0553,-0.24,0.798,0.389,-0.13,-0.169 (inactive),0.0419,-0.102,0.586,1.48,-0.11,0.38,0.373,0.518
CCCC[C@@H]1C[C@H]1[C@@H](NC(=O)c1ccccc1)c1ccc(-c2ccccc2)cc1,1.34,-2.9,0.0692,0.232,0.596,0.0375,0.1,-0.421,0.0036,0.805,0.891,-0.0708 (inactive),-0.0647,-0.128,0.498,1.17,-0.146,0.893,-0.995,0.147
O=C1OCCC/C=C\[C@H]2OC34C=CCN(Cn5nnc6ccccc65)C(=O)[C@H]3N(CCCO)C(=O)[C@@H]4C12 (stereo not given in full),0.692,-1.01,-2,-0.44,0.458,-0.191,0.0952,0.574,2.11,-1.75,-1.38,-0.774 (inactive),-0.306,-0.112,0.896,1.82,0.888,0.301,-2.21,-0.946
CCCC[C@@H]1C[C@H]1[C@@H](NC(=O)c1ccccc1)c1ccccc1,0.305,-0.978,-0.137,-0.0221,0.635,0.298,0.121,2.11,-0.192,0.012,0.0945,0.103 (inactive),0.667,0.253,-0.0524,0.506,-0.159,0.138,-0.608,-0.482
C=CC[C@]1(C(=O)NCCN2CCOCC2)N=C(c2ccc(OCCCO)cc2)O[C@H]1c1ccccc1N=[N+]=[N-],1.01,-0.44,0.26,1.34,-0.0083,0.048,-0.155,1.39,1.36,1.3,0.927,0.581 (inactive),0.0303,-0.0359,0.691,1.55,0.811,1.24,0.663,0.563
O=C1NC(=O)C2C1C=CC(C(O)c1cccs1)N2Nc1ccccn1 (stereo not given),0.348,0.755,0.451,0.0761,-0.576,-0.096,-0.214,0.0516,1.32,1.19,0.426,0.32 (inactive),0.118,-0.0826,0.803,1.21,0.0919,0.248,0.129,0.766
COCCCNC(=O)[C@@]1(Cc2ccccc2I)c2ccccc2C(=O)N(Cc2ccccc2)[C@H]1c1ccc(CO)cc1,0.609,-1.38,-2.53,-0.387,0.239,-0.232,-0.0146,0.0327,0.258,-1.4,-1.09,-0.0662 (inactive),-0.265,-0.162,0.574,0.817,-0.665,0.337,-1.47,-1.3
CN1C(=O)C2C=CC(C(O)C=Cc3ccc([N+](=O)[O-])cc3)N(N3CCCCC3)C2C1=O (stereo not given),0.974,0.789,0.443,2.44,0.925,0.613,0.926,1.66,0.856,2.07,0.933,0.693 (inactive),1.03,0.713,0.766,2.1,1.52,1.31,0.57,1.2
O=C1O[C@H](c2ccccc2)[C@H](c2ccccc2)N2[C@H]1[C@@H](C(=O)N1CCCCCCC1)[C@]1(C(=O)Nc3ccc(C#CC4=CCCCC4)cc31)[C@H]2c1ccc(O)cc1,1.54,-2.29,1.78,3.22,2.02,1.68,3.35,3.53,5.98,5.18,0.599,10.9 (active),2.37,1.22,1.1,5.31,1.2,1.35,1.71,1.14
CN1C(=O)C2C(C1=O)C1C=C(c3ccc(CO)cc3)C2C(C2CC2)N1Cc1cc2c(cc1Br)OCO2 (stereo not given),1.36,-1.11,0.72,1.68,0.6,-0.027,-0.0866,1.04,2.24,1.73,1.03,1.55 (inactive),0.211,0.109,0.786,3.13,0.863,1.3,0.258,1.16
